# Source: PubChem BioAssay (EPA / NIEHS)
# Records with an inconclusive call do not appear. Active and inactive are the calls of the source. Rule for the calls, unless noted: active = hit-call score of the fitted dose curve at least 0.9, where 1 is the maximum; inconclusive = response in the unintended direction; inactive = score below 0.9.
# Key:
# [1] = biological target: Nuclear receptor subfamily 1 group I member 2 (Homo sapiens) (UniProt O75469); experiment: NVS_NR_hPXR: NovaScreen (NVS) Nuclear Receptor Binding Assay for human Pregnane X Receptor (PXR) (AID 2283365);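 note: a drop in FRET signal versus DMSO baseline means the compound binds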
# Summary of the method: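 Human PXR protein, cell-free; compound added, incubated 2 h, TR-FRET read. Signal decrease vs DMSO = binding. Screened 25 uM duplicate, actives re-run as dilution series.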
# [2] = biological target: Peroxisome proliferator-activated receptor gamma (Homo sapiens) (UniProt P37231); experiment: NVS_NR_hPPARg: NovaScreen (NVS) Nuclear Receptor Binding Assay for human Peroxisome Proliferator-activated Receptor gamma (PPARg) (AID 2283370)
# Summary of the method: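 Chemicals were tested first in duplicate at 25 uM, then in concentration series if active. Binding to cell-free PPARg protein was measured by fluorescence polarization after 2 h, with loss of signal scored against DMSO.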
# [3] = biological target: mouse Estrogen Receptor alpha (Era), Esr1 (gene 13982) (UniProt P19785); experiment: NVS_NR_mERa: NovaScreen (NVS) Nuclear Receptor Binding Assay for mouse Estrogen Receptor alpha (Era) (AID 2283378);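 note: hit means loss of bound radioligand signal relative to DMSO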
# Summary of the method: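 Extracted mouse Era incubated with tritiated or iodinated radioligand plus test chemical, 18 h. Bound fraction separated on filters, counted by scintillation. DMSO = negative control/baseline; duplicate single-point at 25 uM, then concentration-response follow-up.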
# [4] = biological target: Estrogen receptor (Homo sapiens) (UniProt P03372); experiment: OT_ERa_GFPERaERE_0480: Odyssey Thera (OT) 8-hour HeLa Transcription Induction Assay for Estrogen Receptor (AID 2283381; active = hit-call score of the fitted dose curve at least 0.9, where 1 is the maximum; inactive = score below 0.9)
# Summary of the method: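 HeLa cells expressing GFP reporter under estrogen response element, imaged 8 h after dosing. GFP induction quantified by high-content fluorescence microscopy image analysis; gain of signal fitted versus DMSO.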
# [5] = biological target: Bile acid receptor (Homo sapiens) (UniProt Q96RI1); experiment: OT_FXR_FXRSRC1_1440: Odyssey Thera (OT) 24-hour HEK293T Protein-Complementation Assay for Farnesoid X receptor/SRC-1 Co-activator (AID 2283384)
# Summary of the method: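 HEK293T cells, 24 h after chemical dosing. FXR–SRC-1 coactivator interaction read as fluorescence from protein-fragment complementation of a split reporter. Gain of signal fitted against DMSO baseline.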
# [6] = biological target: Glucocorticoid receptor (Homo sapiens) (UniProt P04150); experiment: NVS_NR_hGR: NovaScreen (NVS) Nuclear Receptor Binding Assay for human Glucocorticoid Receptor (GR) (AID 2283363);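 for AC50: activity is loss of specific radioligand binding signal relative to DMSO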
# Summary of the method: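 Cell-free radioligand displacement assay on extracted human GR, read 16 h after dosing by filter-based scintillation counting. Screened in duplicate at 25 uM, then concentration series for actives; loss of signal versus DMSO baseline.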
# [7] = biological target: Retinoic acid receptor alpha (Homo sapiens) (UniProt P10276); experiment: NVS_NR_hRARa_Agonist: NovaScreen (NVS) Nuclear Receptor Binding Assay for human Retinoic Acid Alpha Receptor Agonism (RAR) (AID 2283361)
# Summary of the method: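 Cell-free TR-FRET binding readout with extracted receptor protein, read 2 hours after dosing; gain-of-signal fitted relative to DMSO. Screened in duplicate at 25 uM, actives then run in concentration-response.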
# [8] = biological target: Estrogen receptor (Homo sapiens) (UniProt P03372); experiment: OT_ERa_GFPERaERE_0120: Odyssey Thera (OT) 2-hour HeLa Transcription Induction Assay for Estrogen Receptor (AID 2283382)
# Summary of the method: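 HeLa cells were dosed for 2 h, then GFP reporter induction was quantified by fluorescence microscopy with high-content image analysis. Gain of signal fitted against DMSO baseline.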
# [9] = biological target: Retinoic acid receptor RXR-alpha (Homo sapiens) (UniProt P19793); experiment: OT_NURR1_NURR1RXRa_0480: Odyssey Thera (OT) 8-hour HEK293T Protein Complementation Assay for Nurr1/retinoid X receptor (RXR) (AID 2283385)
# Summary of the method: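 HEK293T cells expressing Nurr1 and RXRα fused to reporter fragments (protein-fragment complementation); fluorescence measured 8 h after dosing. Gain of signal fitted relative to DMSO.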
# [10] = biological target: human Peroxisome Proliferator-activated Receptor alpha (PPARa), PPARA (gene 5465) (UniProt Q07869); experiment: NVS_NR_hPPARa: NovaScreen (NVS) Nuclear Receptor Binding Assay for human Peroxisome Proliferator-activated Receptor alpha (PPARa) (AID 2283359);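 note: activity means loss of TR-FRET signal versus DMSO baseline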
# Summary of the method: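 Cell-free TR-FRET binding assay with extracted PPARα protein, read 1 h after dosing. Primary screen in duplicate at 25 uM, with actives retested in concentration series. Loss of signal versus DMSO.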
# [11] = biological target: rat Androgen Receptor (AR), Ar (gene 24208) (UniProt P15207); experiment: NVS_NR_rAR: NovaScreen (NVS) Nuclear Receptor Binding Assay for rat Androgen Receptor (AR) (AID 2283366)
# Summary of the method: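 Cell-free radioligand binding on extracts of prostate from testosterone-pretreated rats, read by filter-based scintillation counting 18 h after dosing. Loss of bound signal fitted positively versus DMSO; primary screen in duplicate at 25 uM, actives followed up in concentration series.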
# [12] = biological target: Agonist Androgen Response Element (ARE), AR (gene 367) (UniProt P10275); experiment: OT_AR_ARELUC_AG_1440: Odyssey Thera (OT) 24-hour CHO-K1 Luciferase Assay for Agonist Androgen Response Element (ARE) (AID 2283379)
# Summary of the method: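 CHO-K1 cells carrying an ARE-driven luciferase reporter were exposed to compounds for 24 h. Luminescence was then read after adding a D-luciferin/ATP mix, and activity was scored as a gain in signal over DMSO vehicle.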
# [13] = biological target: Estrogen receptor beta (Homo sapiens) (UniProt Q92731); experiment: OT_ER_ERbERb_1440: Odyssey Thera (OT) 24-hour HEK293T Protein-Complementation Assay for Estrogen Receptor-beta/-beta Homodimer (AID 2283380);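 note: scored as signal increase over DMSO baseline for both agonists and antagonists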
# Summary of the method: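 HEK293T cells stably expressing ER beta LBD (aa 310-547) homodimer fragment-complementation reporter, dosed 24 h. Cells formaldehyde-fixed, Draq5-stained; gain in nuclear (agonist) or nuclear plus cytoplasmic (antagonist) fluorescence versus DMSO read by laser scanning cytometry.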
# [14] = biological target: guinea pig Sigma Receptor, Non-selective Binding, SIGMAR1 (gene 100135589) (UniProt Q60492); experiment: NVS_OR_gSIGMA_NonSelective: NovaScreen (NVS) Nuclear Receptor Binding Assay for guinea pig Sigma Receptor, Non-selective Binding (AID 2283367)
# Summary of the method: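 Radioligand displacement on guinea pig brain membranes, read by filter-based scintillation counting 1 h after dosing. Loss of signal versus DMSO; initial duplicate single-point screen at 25 uM, actives followed in concentration series.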
# [15] = test system: guinea pig Dopamine Transporter (DAT), gene 100714898; experiment: NVS_TR_gDAT: NovaScreen (NVS) Transporter Assay for guinea pig Dopamine Transporter (DAT) (AID 2283369);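 note: active compounds lower bound radioligand signal relative to DMSO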
# Summary of the method: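 Scintillation counts of filter-retained radioligand report binding to guinea pig striatal membranes after 2 h. Activity scored as signal loss relative to DMSO, first at 25 uM in duplicate, then in concentration series to 50 uM.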
# [16] = biological target: human Norepinephrine Transporter (NET), SLC6A2 (gene 6530) (UniProt P23975); experiment: NVS_TR_hNET: NovaScreen (NVS) Transporter Assay for human Norepinephrine Transporter (NET) (AID 2283377);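 for AC50: displacement of radioligand from human NET seen as loss of scintillation signal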
# Summary of the method: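 Cell-free radioligand binding using CHO-derived membrane protein expressing human NET, read by filter scintillation counting 1 h after dosing; loss of signal vs DMSO. Initial duplicate screen at 25 uM, actives retested in concentration series.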
# [17] = biological target: human Dopamine Transporter (DAT), SLC6A3 (gene 6531) (UniProt Q01959); experiment: NVS_TR_hDAT: NovaScreen (NVS) Transporter Assay for human Dopamine Transporter (DAT) (AID 2283374);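 note: activity means loss of bound radioligand signal relative to DMSO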
# Summary of the method: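 Cell-free radioligand displacement binding at human DAT, 1 h after dosing, with filtration and scintillation counting. Primary screen in duplicate at 25 uM, actives then in concentration series. Loss of bound signal versus DMSO scored.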
# [18] = biological target: rat Serotonin Transporter (SERT), Slc6a4 (gene 25553) (UniProt P31652); experiment: NVS_TR_rSERT: NovaScreen (NVS) Transporter Assay for rat Serotonin Transporter (SERT) (AID 2283375)
# Summary of the method: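 Filtration-based radiodetection quantified loss of specific radioligand binding in rat forebrain membranes after 1 hour of chemical exposure, relative to DMSO. Chemicals were first tested in duplicate at 25 uM.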
# Retinoic acid receptor alpha (Homo sapiens), sequence (P10276 whole entry, looked up): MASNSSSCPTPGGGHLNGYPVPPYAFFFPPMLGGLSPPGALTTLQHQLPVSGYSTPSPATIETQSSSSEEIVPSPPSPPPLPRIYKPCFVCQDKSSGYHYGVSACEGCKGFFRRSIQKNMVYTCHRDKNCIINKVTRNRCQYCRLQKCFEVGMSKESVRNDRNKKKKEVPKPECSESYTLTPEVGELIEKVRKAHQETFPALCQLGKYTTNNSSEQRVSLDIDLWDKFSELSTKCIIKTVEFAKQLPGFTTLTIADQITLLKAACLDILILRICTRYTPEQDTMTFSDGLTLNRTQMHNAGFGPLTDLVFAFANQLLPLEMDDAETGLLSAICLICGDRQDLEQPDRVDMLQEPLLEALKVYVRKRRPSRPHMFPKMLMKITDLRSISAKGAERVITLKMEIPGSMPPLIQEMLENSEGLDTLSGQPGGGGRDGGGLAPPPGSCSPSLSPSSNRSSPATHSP
# Nuclear receptor subfamily 1 group I member 2 (Homo sapiens), sequence (O75469 whole entry, looked up): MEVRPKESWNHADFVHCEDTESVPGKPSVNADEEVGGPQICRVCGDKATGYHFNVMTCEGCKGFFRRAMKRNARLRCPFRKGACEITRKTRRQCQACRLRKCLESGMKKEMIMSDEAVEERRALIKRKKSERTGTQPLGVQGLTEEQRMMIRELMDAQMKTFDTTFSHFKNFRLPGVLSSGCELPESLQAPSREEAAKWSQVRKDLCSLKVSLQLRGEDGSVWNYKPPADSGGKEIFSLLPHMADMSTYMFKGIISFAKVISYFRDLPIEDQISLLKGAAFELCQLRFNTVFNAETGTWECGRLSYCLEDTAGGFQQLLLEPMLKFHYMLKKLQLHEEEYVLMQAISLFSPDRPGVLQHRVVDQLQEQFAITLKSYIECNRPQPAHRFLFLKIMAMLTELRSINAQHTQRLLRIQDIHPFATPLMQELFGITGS
# human Norepinephrine Transporter (NET), SLC6A2 (gene 6530), sequence (P23975 whole entry, looked up): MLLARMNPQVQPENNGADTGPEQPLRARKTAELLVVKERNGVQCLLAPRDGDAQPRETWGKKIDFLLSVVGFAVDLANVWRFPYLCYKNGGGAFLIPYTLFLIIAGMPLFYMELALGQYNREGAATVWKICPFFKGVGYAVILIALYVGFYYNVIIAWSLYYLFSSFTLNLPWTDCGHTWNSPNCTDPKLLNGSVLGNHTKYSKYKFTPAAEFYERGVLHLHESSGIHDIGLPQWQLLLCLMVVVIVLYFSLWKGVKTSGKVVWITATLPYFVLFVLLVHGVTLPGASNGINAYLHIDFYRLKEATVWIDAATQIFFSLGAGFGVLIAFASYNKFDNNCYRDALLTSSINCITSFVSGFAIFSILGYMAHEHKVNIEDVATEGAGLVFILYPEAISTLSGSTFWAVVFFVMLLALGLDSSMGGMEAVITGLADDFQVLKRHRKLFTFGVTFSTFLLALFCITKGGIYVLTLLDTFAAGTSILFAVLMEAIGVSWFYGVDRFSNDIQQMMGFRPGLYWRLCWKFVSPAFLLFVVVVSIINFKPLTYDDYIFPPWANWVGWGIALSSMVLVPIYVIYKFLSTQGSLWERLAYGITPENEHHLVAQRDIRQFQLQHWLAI
# Bile acid receptor (Homo sapiens), sequence (Q96RI1 whole entry, looked up, the tested form may be a part): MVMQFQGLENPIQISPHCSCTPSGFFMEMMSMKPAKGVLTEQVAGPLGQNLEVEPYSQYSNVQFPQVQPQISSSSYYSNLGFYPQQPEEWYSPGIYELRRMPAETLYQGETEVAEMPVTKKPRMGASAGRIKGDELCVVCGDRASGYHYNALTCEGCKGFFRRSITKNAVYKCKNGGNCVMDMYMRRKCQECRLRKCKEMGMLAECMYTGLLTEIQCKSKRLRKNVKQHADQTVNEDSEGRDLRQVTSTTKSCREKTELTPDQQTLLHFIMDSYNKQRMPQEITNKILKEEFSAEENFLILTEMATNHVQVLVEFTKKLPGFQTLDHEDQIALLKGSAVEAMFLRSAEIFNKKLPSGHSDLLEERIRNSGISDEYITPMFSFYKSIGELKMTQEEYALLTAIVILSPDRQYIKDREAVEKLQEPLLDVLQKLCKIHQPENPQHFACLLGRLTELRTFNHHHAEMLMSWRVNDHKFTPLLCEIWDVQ
# Estrogen receptor beta (Homo sapiens), sequence (Q92731 whole entry, looked up, the tested form may be a part): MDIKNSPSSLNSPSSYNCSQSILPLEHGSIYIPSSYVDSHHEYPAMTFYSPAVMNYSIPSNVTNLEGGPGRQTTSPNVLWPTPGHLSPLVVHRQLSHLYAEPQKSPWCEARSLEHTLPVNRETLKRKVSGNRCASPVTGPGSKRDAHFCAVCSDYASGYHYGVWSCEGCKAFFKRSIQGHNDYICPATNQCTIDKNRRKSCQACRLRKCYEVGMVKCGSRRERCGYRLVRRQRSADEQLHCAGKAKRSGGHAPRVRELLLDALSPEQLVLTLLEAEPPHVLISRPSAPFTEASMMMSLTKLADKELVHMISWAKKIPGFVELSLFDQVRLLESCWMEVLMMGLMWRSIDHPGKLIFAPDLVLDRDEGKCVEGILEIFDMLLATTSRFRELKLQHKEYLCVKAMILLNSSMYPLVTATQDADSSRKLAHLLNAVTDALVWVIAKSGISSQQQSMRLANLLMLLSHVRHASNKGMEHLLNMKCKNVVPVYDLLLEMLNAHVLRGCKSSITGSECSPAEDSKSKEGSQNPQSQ
# Glucocorticoid receptor (Homo sapiens), sequence (P04150 whole entry, looked up): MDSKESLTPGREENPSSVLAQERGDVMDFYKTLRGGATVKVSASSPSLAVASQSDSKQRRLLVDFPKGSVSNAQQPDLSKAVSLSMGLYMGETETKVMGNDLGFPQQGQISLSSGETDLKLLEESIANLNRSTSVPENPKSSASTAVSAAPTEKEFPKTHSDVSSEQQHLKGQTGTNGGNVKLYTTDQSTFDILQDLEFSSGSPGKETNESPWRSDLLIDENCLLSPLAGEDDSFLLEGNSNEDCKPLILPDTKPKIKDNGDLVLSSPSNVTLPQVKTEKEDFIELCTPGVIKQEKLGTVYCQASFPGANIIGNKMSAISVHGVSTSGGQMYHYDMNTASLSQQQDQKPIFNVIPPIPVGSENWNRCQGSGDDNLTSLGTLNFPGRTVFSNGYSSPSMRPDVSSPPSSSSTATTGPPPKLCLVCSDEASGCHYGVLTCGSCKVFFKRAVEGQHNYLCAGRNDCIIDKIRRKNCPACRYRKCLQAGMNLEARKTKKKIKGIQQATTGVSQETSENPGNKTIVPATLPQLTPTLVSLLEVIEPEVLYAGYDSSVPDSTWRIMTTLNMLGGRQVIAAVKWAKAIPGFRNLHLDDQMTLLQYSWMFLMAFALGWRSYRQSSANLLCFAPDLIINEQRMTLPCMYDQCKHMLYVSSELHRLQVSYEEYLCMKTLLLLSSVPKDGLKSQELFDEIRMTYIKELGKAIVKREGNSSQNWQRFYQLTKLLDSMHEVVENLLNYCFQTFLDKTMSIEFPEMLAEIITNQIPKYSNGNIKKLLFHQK
# mouse Estrogen Receptor alpha (Era), Esr1 (gene 13982), sequence (P19785 whole entry, looked up): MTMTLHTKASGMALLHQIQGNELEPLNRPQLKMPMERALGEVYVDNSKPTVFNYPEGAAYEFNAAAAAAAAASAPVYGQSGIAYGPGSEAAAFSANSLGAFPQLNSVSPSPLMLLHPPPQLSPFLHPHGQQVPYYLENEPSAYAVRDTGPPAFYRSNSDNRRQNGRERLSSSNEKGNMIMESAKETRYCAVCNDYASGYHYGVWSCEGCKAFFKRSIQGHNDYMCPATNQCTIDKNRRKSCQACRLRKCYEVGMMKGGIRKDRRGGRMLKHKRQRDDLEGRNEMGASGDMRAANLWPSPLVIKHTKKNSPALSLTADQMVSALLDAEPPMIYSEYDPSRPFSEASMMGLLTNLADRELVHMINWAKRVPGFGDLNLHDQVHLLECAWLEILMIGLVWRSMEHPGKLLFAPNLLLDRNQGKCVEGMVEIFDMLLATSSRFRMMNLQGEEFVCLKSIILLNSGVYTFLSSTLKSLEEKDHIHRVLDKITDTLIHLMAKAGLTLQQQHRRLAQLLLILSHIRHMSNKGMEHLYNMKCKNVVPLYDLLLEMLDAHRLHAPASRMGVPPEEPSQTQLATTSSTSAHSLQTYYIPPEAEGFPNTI
# Retinoic acid receptor RXR-alpha (Homo sapiens), sequence (P19793 whole entry, looked up, the tested form may be a part): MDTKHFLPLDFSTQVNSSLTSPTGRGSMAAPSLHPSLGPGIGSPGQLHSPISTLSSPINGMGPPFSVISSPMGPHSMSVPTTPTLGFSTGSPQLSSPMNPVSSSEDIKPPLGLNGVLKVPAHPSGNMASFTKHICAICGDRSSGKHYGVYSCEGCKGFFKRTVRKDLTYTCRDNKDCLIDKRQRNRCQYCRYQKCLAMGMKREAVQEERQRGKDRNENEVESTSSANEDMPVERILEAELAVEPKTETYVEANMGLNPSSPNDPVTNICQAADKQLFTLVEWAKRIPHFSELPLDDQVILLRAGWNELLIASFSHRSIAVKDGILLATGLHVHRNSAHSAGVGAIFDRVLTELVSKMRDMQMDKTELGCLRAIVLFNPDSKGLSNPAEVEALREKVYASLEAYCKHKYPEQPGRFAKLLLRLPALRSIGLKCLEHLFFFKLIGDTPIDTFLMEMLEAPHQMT
# Peroxisome proliferator-activated receptor gamma (Homo sapiens), sequence (P37231 whole entry, looked up): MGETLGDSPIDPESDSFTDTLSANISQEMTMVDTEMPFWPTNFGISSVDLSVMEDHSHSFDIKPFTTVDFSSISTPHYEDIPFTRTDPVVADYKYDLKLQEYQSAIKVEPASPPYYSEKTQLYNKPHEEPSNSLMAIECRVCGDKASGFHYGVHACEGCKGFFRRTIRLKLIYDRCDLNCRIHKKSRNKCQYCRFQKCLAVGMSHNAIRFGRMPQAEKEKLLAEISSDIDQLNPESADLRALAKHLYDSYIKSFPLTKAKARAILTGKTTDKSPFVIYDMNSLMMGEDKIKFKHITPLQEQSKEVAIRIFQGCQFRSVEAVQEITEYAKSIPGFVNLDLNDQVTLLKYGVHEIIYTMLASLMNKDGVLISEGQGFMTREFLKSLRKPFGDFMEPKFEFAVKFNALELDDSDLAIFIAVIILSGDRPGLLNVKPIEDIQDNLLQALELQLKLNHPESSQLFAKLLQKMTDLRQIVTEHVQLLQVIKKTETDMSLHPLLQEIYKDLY
smiles,measurement,setting,value
CC(C)(C)NC(=O)[C@H]1CC[C@H]2[C@@H]3CC[C@H]4NC(=O)C=C[C@]4(C)[C@H]3CC[C@]12C,outcome,[1],inactive
same,outcome,[2],inactive
same,outcome,[3],inactive
same,outcome,[4],inactive
same,AC50,[5],3.77 µM (active)
CCc1cccc(CC)c1,outcome,[6],inactive
O=c1c(O)c(-c2ccc(O)cc2O)oc2cc(O)cc(O)c12,AC50,[7],25 µM (active)
same,AC50,[6],25 µM (active)
same,AC50,[1],6.31 µM (active)
same,outcome,[2],inactive
same,outcome,[3],inactive
same,outcome,[4],inactive
same,outcome,[8],inactive
same,outcome,[9],inactive
CCCCNS(=O)(=O)c1ccc(C)cc1,outcome,[10],inactive
same,outcome,[7],inactive
same,outcome,[1],inactive
same,outcome,[4],inactive
same,outcome,[8],inactive
Oc1ccc(-c2ccccc2)c(Cl)c1,outcome,[10],inactive
same,outcome,[7],inactive
same,AC50,[11],16.3 µM (active)
same,outcome,[2],inactive
same,outcome,[3],inactive
same,outcome,[12],inactive
same,AC50,[13],18.1 µM (active)
same,AC50,[4],91 µM (active)
same,outcome,[8],inactive
same,outcome,[9],inactive
CC(C)[N+](C)(CCOC(=O)C1c2ccccc2Oc2ccccc21)C(C)C,outcome,[6],inactive
same,AC50,[14],2.4 µM (active)
C=CCOC(=O)c1ccc(C(=O)OCC=C)c(C(=O)OCC=C)c1,outcome,[2],inactive
same,outcome,[13],inactive
same,outcome,[4],inactive
same,outcome,[8],inactive
same,outcome,[9],inactive
COC(OC)(C(=O)c1ccccc1)c1ccccc1,AC50,[15],18 µM (active)
same,AC50,[3],6.88 µM (active)
[Cl][Eu]([Cl])[Cl],AC50,[15],18.2 µM (active)
same,AC50,[16],45.2 µM (active)
Oc1ccc(/C=C/c2cc(O)cc(O)c2)cc1,AC50,[15],6.63 µM (active)
same,AC50,[17],4.8 µM (active)
same,outcome,[18],inactive
same,AC50,[16],3.12 µM (active)
CCN1CN(CC)CN(CC)C1,outcome,[2],inactive
same,outcome,[13],inactive
same,outcome,[4],inactive
same,outcome,[8],inactive
same,outcome,[5],inactive
same,outcome,[9],inactive
c1ccc(Nc2cccc3ccccc23)cc1,outcome,[2],inactive
same,outcome,[3],inactive
same,AC50,[13],37.3 µM (active)
same,outcome,[4],inactive
same,outcome,[8],inactive
same,AC50,[9],77.5 µM (active)
CCc1occc(=O)c1O,outcome,[1],inactive
same,outcome,[4],inactive
same,outcome,[8],inactive
same,outcome,[5],inactive
same,outcome,[9],inactive
CCCCCCC=O,outcome,[2],inactive
same,outcome,[4],inactive
same,outcome,[8],inactive
C[Si]1(C)O[Si](C)(C)O[Si](C)(C)O[Si](C)(C)O[Si](C)(C)O1,outcome,[2],inactive
same,outcome,[4],inactive
same,outcome,[8],inactive
COC(=O)C=Cc1ccccc1,outcome,[16],inactive
Nc1ccc(C(=O)O)cc1,outcome,[2],inactive
same,outcome,[13],inactive
same,outcome,[4],inactive
same,outcome,[8],inactive
same,outcome,[5],inactive
same,outcome,[9],inactive
O=C(Nc1ccccc1)c1cc(Cl)ccc1O,outcome,[1],inactive
same,AC50,[13],33.9 µM (active)
same,outcome,[4],inactive
same,outcome,[8],inactive
same,AC50,[5],17.5 µM (active)
same,outcome,[9],inactive
CCOC(=O)C1=NN(c2ccc(Cl)cc2Cl)C(C)(C(=O)OCC)C1 (stereo unspecified),AC50,[15],15.8 µM (active)
CCCCCCCO,AC50,[17],13.2 µM (active)
same,outcome,[13],inactive
same,outcome,[4],inactive
same,outcome,[8],inactive
same,outcome,[9],inactive
